# Data from PubChem BioAssay (NCATS).
# Values joined by “and” are separate entries in the source; they are usually repeats but may differ in a detail not shown here. Identical values can stand only once. Records with an inconclusive call do not appear. Where a call stands in place of a potency, no number is given. Active and inactive are the calls of the source. Unless noted, the call rests on the fitted dose curve; in most records, active means well fitted curve in the direction sought with a large enough effect; inconclusive means small, poorly fitted or top-dose-only effect, or another doubt; inactive means no such curve, though single readings can be large; an effect the other way counts as inactive or inconclusive.
# Experiments:
# [1] = Cell Viability - BJ (AID 421; calls by dose curve;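 further: potency means the concentration at half of the fitted maximal effect; cells exposed to compound for 40 hours at 37 °C before readout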); conditions: BJ fibroblast viability, qHTS
# Procedure, shortened: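 Cytotoxicity as drop in intracellular ATP (CellTiter-Glo, 20 min RT) after 40 hr compound exposure of BJ fibroblasts at 37 °C. Titrations scaled between DMSO and 100 uM tamoxifen, Hill-fitted for AC50.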
# [2] = Cell Viability - Jurkat (AID 426;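 active means dose-dependent loss of cell ATP signal giving a full or clear fitted curve, ranked by lower potency value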;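 further: potency means the concentration at half of the fitted maximal effect; cells exposed to compound for 40 hours at 37 °C before ATP read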); conditions: qHTS
# Procedure, shortened: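 Jurkat (Clone E6-1) cells, 5000/well in complete medium, exposed to compounds for 40 hr at 37C; intracellular ATP measured by CellTiter-Glo luminescence after 20 min at room temperature. AC50 from Hill fits.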
# [3] = Cell Viability - Hek293 (AID 427;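 active means compounds whose dose-response curve shows a full or clear partial loss of cell viability, called from curve shape rather than a numeric limit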;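 further: potency means the concentration at half of the fitted maximal effect; cells exposed to compound for 40 hours at 37 °C before reading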); conditions: qHTS
# Procedure, shortened: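 Luminescent ATP content (CellTiter-Glo, 20 min at room temperature) was measured after a 40 hr, 37 °C compound exposure of HEK293 cells. AC50 values came from Hill-equation fits of qHTS concentration-response data normalized to DMSO and 100 uM tamoxifen.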
# [4] = Cell Viability - HepG2 (AID 433; calls by dose curve;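 further: potency means the concentration at half of the fitted maximal effect; potency for ATP loss meaning cytotoxicity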); conditions: qHTS
# Procedure, shortened: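 ATP luminescence (CellTiter-Glo) after 40 h compound exposure, 37 °C, HepG2, 1500 cells/well, complete medium. Normalized: DMSO = basal, 100 uM tamoxifen = 100% inhibition. AC50 via standard Hill equation.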
# [5] = Cell Viability - SK-N-SH (AID 435; calls by dose curve; further: potency means the concentration at half of the fitted maximal effect); conditions: SK-N-SH neuroblastoma cell viability qHTS
# Procedure, shortened: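 CellTiter-Glo ATP luminescence, 20 min RT read; cells pre-plated 5 hr, compound 40 hr at 37 °C, 1500 cells/well, complete medium. Normalized DMSO = 0, 100 uM tamoxifen = 100% inhibition; Hill-fit AC50.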
# [6] = Cell Viability - Renal Proximal Tubule (AID 545); conditions: renal proximal tubule cells viability; series mostly up to 91.7 µM; further: nearly all actives have a fitted effect of over 40% in size
# Procedure, shortened: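 Rat kidney proximal tubule cells, freshly isolated; 1000 cells/well, 5 hr settle, compound 40 hr 37 °C. CellTiter-Glo 20 min RT, luminescence read. AC50 by standard Hill fit.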
# [7] = Cellular Toxicity (caspase-3) HUV-EC-C (AID 656); conditions: HUV-EC-C cells, caspase-3 activation (apoptosis), vehicle = 0, 100 µM tamoxifen = 100%; series mostly up to 92.2 µM
# Procedure, shortened: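 Luminescent caspase-3/7 activation (aminoluciferin substrate cleavage) in HUV-EC-C cells after 16 hr compound exposure, 37°C. Signal normalized to DMSO basal and 100 uM tamoxifen as 100%; AC50 from concentration-response fitted with the Hill equation.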
# [8] = Cellular Toxicity (caspase-3) SHSY5Y (AID 657); conditions: SH-SY5Y caspase-3 activation, DMSO zero, 10 µM staurosporine = 100%; series mostly up to 91.7 µM
# Procedure, shortened: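 Luminescent caspase-3/7 readout (aminoluciferin release) in SH-SY5Y cells after 16 h compound exposure in complete medium. Activity scaled between DMSO basal and 10 uM staurosporine as 100%; concentration-response fitted to Hill equation for AC50.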
# [9] = Cellular Toxicity (caspase-3) MRC-5 (AID 659); conditions: MRC-5 cells, luminescence, normalized: DMSO 0%, 10 µM staurosporine 100%; series mostly up to 91.7 µM
# Procedure, shortened: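 Luminescence from caspase-cleaved aminoluciferin substrate (Caspase-Glo 3/7, 1 hr RT) reports caspase 3/7 activity in MRC-5 lung fibroblasts after 16 hr compound exposure. Normalized to DMSO basal and 10 uM staurosporine as 100%; AC50 from Hill fits.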
# [10] = MultiTox-Fluor Cytotoxicity Assay - LYMP1-002 - Live Cells (AID 955); conditions: LYMP1-002 lymphoblastoid live-cell protease fluorescence viability; series mostly up to 46.1 µM
# Procedure, shortened: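 Human lymphoblastoid LYMP1-002 cells, 2500/well, treated 16 h at 37 C in complete medium. Live-cell protease activity via GF-AFC fluorescence (Ex/Em 405/510) after 60 min reagent incubation; AC50 from Hill fits.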
# [11] = Cell Viability - LYMP1-003 - Assay at 24 hr (AID 963); conditions: LYMP1-003 lymphoblastoid cell viability; series mostly up to 92.2 µM
# Procedure, shortened: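 Human lymphoblastoid LYMP1-003 cells, 2500/well, treated 24 h at 37 C in complete medium. Viability read as intracellular ATP by CellTiter-Glo luminescence after 30 min at room temperature; AC50 from Hill-equation fits of qHTS concentration-response.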
# [12] = Cell Viability - LYMP2-009 (AID 968); conditions: LYMP2-009 lymphoblastoid cell viability; series mostly up to 92.2 µM; further: nearly all actives have a fitted effect of over 55% in size
# [13] = Cell Viability - LYMP2-017 (AID 972); conditions: LYMP2-017 lymphoblastoid cell viability; series mostly up to 92.2 µM; further: nearly all actives have a fitted effect of over 55% in size
# Procedure, shortened: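 LYMP2-017 human lymphoblastoid cells (2500/well) settled 5 hr at 37 C, then exposed to compound 24 hr at 37 C in complete medium. Viability taken as intracellular ATP by CellTiter-Glo luminescence after 30 min at RT; AC50 from Hill fits.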
# [14] = Cell Viability - LYMP2-025 (AID 976); conditions: LYMP2-025 lymphoblastoid cell viability; series mostly up to 92.2 µM
# Procedure, shortened: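 Human lymphoblastoid LYMP2-025 cells, 2500/well, exposed 24 h at 37 C in complete medium in 1536-well qHTS. Viability as cellular ATP by CellTiter-Glo luminescence; AC50 from Hill fits of concentration-response data.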
# [15] = Cell Viability - LYMP2-016 (AID 984); conditions: LYMP2-016 lymphoblastoid cell viability, qHTS; series mostly up to 92.2 µM; further: nearly all actives have a fitted effect of over 55% in size
# Procedure, shortened: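 qHTS, 1536-well: 2500 LYMP2-016 cells/well, 5 hr 37 C, compound added, 24 hr 37 C, CellTiter-Glo 30 min RT, luminescence. Tetraoctylammonium bromide positive control. AC50 via Hill fit.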
# [16] = Cell Viability - LYMP2-024 (AID 988); conditions: LYMP2-024 lymphoblastoid cell viability; series mostly up to 92.2 µM; further: nearly all actives have a fitted effect of over 60% in size
# Procedure, shortened: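 Human lymphoblastoid LYMP2-024 cells (2500/well) rested 5 hr, then treated with compound for 24 hr at 37 C in complete medium. Viability was measured as intracellular ATP by CellTiter-Glo luminescence. AC50 values came from Hill-equation fits.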
# [17] = qHTS Assay for Identification of Small Molecule Inducers of Hypoxia Response (AID 2120; active means well fitted curve in the direction sought with a large enough effect in the signal ratio, with a control signal flat, not every such curve was filed as active; the % refers to the signal ratio); conditions: hypoxia response reporter cells, beta-lactamase ratio readout; series mostly up to 104 µM
# Procedure, shortened: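 HRE-bla ME-180 cells in Opti-MEM with 0.5% dialyzed FBS, pre-plated 4-5 h, then compound titration for 17 h at 37 degrees Celsius. CCF4 loaded 2.5 h at room temperature; 460/530 nm ratio gave %Activity and AC50 for induction.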
# [18] = qHTS assay for small molecule agonists of retinoid X receptor alpha signaling (AID 588544); conditions: HEK293T RXRa-UAS-bla, beta-lactamase reporter, 18 h; 530 nm emission
# [19] = biological target: Peroxisome proliferator-activated receptor alpha (Homo sapiens) (UniProt Q07869); assay: qHTS assay for small molecule agonists of the peroxisome proliferator-activated receptor alpha (PPARalpha) signaling pathway (AID 651778); conditions: PathHunter PPARalpha complementation, chemiluminescence, 6 h; stronger effect = higher value
# Procedure, shortened: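 Cells plated at 2,000/well and held overnight at 37 C, 5% CO2, then compound added by pin tool for 6 hr; after PathHunter detection reagent and 60 min at room temperature, chemiluminescence from enzyme complementation was read.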
# [20] = qHTS assay for small molecule agonists of the antioxidant response element (ARE) signaling pathway measured by Nrf2-dependant transcriptional activity - cell viability counter screen (AID 720653; active means well fitted curve in the direction sought with a large enough effect in the repeat runs; an effect the other way counts as inactive or inconclusive); conditions: ARE-bla HepG2 viability, CellTiter-Glo ATP luminescence, 16 h; stronger effect = lower value
# Procedure, shortened: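 ARE-bla HepG2 cells (2,000/well) rested 5 hrs at 37C/5% CO2, then exposed to compounds in DMSO for 16 hrs. Viability was read in the same wells as intracellular ATP by luminescence, 30 min at room temperature after reagent addition.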
# Sequence of Peroxisome proliferator-activated receptor alpha (Homo sapiens) (Q07869 whole entry, looked up): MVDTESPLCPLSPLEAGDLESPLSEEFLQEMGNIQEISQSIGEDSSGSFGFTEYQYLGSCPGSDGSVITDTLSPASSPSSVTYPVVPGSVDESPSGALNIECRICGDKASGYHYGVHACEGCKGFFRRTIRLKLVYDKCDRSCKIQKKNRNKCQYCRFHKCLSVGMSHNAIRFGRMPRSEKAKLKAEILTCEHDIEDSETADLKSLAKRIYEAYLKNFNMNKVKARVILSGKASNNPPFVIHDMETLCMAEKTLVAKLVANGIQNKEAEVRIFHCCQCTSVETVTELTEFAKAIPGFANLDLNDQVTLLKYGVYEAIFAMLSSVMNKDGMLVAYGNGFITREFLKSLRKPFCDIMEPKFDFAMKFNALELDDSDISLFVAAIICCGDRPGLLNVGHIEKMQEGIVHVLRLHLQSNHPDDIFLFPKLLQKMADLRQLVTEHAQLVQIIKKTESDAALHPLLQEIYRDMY
SMILES,Potency [1],Potency [2],Potency [3],Potency [4],Potency [5],outcome [6],outcome [7],outcome [8],outcome [9],outcome [10],outcome [11],Potency [12],Potency [13],Potency [14],Potency [15],Potency [16],Potency [17],max response [18],max response [19],max response [20]
CC(C)(Cl)[N+](=O)[O-],> 92 µM (inactive),> 92 µM (inactive),> 92 µM (inactive),> 92 µM (inactive),> 92 µM (inactive),inactive,inactive,inactive,inactive,inactive,inactive,inactive,inactive,inactive,inactive,inactive,inactive,-3.38%,-3.23% (inactive),-1.78% (inactive)
Nc1ccc2ccccc2c1,> 92 µM (inactive),> 92 µM (inactive),> 92 µM (inactive),> 92 µM (inactive),> 92 µM (inactive),inactive,inactive,inactive,inactive,inactive,inactive,inactive,inactive,inactive,inactive,inactive,inactive,-8.86%,-2.41% (inactive),-2.01% (inactive)
Oc1cccc(Cl)c1Cl,> 92 µM (inactive),> 92 µM (inactive),> 92 µM (inactive),> 92 µM (inactive),> 92 µM (inactive),inactive,inactive,inactive,inactive,inactive,inactive,inactive,inactive,inactive,inactive,inactive,inactive,-10%,-2.6% (inactive),0.417% (inactive)
O=C(O)C(Cl)Br (stereo not given),> 92 µM (inactive),> 92 µM (inactive),> 92 µM (inactive),> 92 µM (inactive),> 92 µM (inactive),inactive,inactive,inactive,inactive,inactive,inactive,inactive,inactive,inactive,inactive,inactive,inactive,-0.567%,-0.46% (inactive),3.95% (inactive)
Clc1cccc(Cl)c1Cl,> 92 µM (inactive),> 92 µM (inactive),> 92 µM (inactive),> 92 µM (inactive),> 92 µM (inactive),inactive,inactive,inactive,inactive,inactive,inactive,inactive,inactive,inactive,inactive,inactive,inactive,4.23% and 3.5%,-3.74% (inactive) and -0.322% (inactive),-3.73% (inactive) and 1.34% (inactive)
